Each structure is given as a SMILES string. A number with no mark means an inactive call. Calls of active or inactive are those of the source. Rule as the data show it: active = fold change mostly below about -2 (no sharp cut-off); inactive = mostly above about -1.8.

The assay is described as follows: TERT promoter activity modulators, primary screen, cell-based, luciferase reporter, human (AID 1259240). The note with it: A2780 TERT promoter luciferase reporter, 16 h; at 20 µM, fold versus average of vehicle-only wells.
On to `COCCNC(=O)Cn1cc(/C=C2/C(=O)N(C)c3ccccc32)c2cc(Br)ccc21`, for which the fold change is -1.01.
As for `CCN(CC)CCNc1nc2c(c(=O)[nH]c(=O)n2C)n1Cc1ccccc1Cl`, the fold change is -1.23.
On the same count and under the same terms, to `CC(C)SC1=NSC2=NC(=O)/C(=C\c3ccco3)C(=N)N21` belongs 1.5; to `CCc1nc(N)c(C#N)c(-c2cccnc2)c1C`, -2.52 (active).
The same measure, in the same setting: to `O=C(CSc1ncnc2ccccc12)NCc1ccc2c(c1)OCO2` belongs -1.09; to `COc1ccc(NC(=O)Nc2ccc3snnc3c2)cc1OC`, 1.08.
Same read-out and setting: to `CCN1C(=O)N/C(=C/c2cn(CC(=O)Nc3ccc(Cl)cc3)c3ccccc23)C1=O` belongs -1.87; to `Cn1c(=O)c2cc(S(=O)(=O)NCCC(=O)NC3CCCCCC3)ccc2n(C)c1=O`, 1.3.
For the compound `O=C1CCCC2=C1C(c1ccccc1Cl)n1nc(-c3ccccc3)nc1N2` (centres undefined), the call was inactive.
For `FC(F)(F)c1ccc2c(c1)C1C=CCC1C(c1ccncc1)N2` (centres undefined), the fold change is -1.04.
Same read-out and setting: to `Cc1cccc(-c2nc3s/c(=C4\C(=O)N(C)c5ccccc54)c(=O)n3n2)c1` belongs -1.34.
Same read-out and setting: to `CC(C)CCNC(=O)C1CCC(CNS(=O)(=O)c2cccc3nsnc23)CC1` (centres undefined) belongs -1.62.
Consider `Fc1ccc(Br)cc1C1C=C(c2cccnc2)Nc2ncnn21` (centres undefined), for which the outcome was inactive.
For the compound `COCCN1C(=O)C(=O)/C(=C(\O)c2ccc(OC)cc2)C12C(=O)N(C)c1ccccc12` (centres undefined), the fold change was -1.95.
On to `O=C(O)CCN1C(=O)c2ccccc2S1(=O)=O`, for which the fold change was -1.2.
With `Cc1ccc2c(C)nc(NC3=NCN(CCN4CCOCC4)CN3)nc2c1`, the fold change is 1.05.
Still for that read-out and setting: to `COc1ccc2c(c1)OC13CCCCC1C2C(C(=O)c1ccccc1)C(=O)N3` (centres undefined) belongs -2.84 (active); to `CCOC(=O)N1CCC(Nc2c(NC3CCCCC3C)c(=O)c2=O)CC1` (centres undefined), -1.05.
On to `Cc1cc(C(F)(F)F)nc(Nc2nc3ccccc3o2)n1`, for which the fold change is -1.19.
Take `Cc1ccc(-c2cc(C(F)F)n3ncc(C(=O)Nc4cccnc4Cl)c3n2)cc1`: the fold change is -1.66.
Still for that read-out and setting: to `CCCN1CN=C(Nc2nc(C)c3ccc(C)cc3n2)NC1` belongs -2.8 (active).
Take `Cc1nc2sccn2c1-c1csc(Nc2ccc(O)cc2)n1`: the fold change was -1.8.
Take `CC1CCCCN1c1nnc(NC(=O)Cn2c(=O)oc3ccccc32)s1` (centres undefined): the fold change is 1.11.
Same read-out and setting: to `CCOC(=O)c1sc(NC(=O)c2cc(C)no2)c(C(=O)OCC)c1C` belongs 1.26; to `Cn1c(=O)oc2cc(S(=O)(=O)N3CCCC(C(=O)NC4CCCCCCC4)C3)ccc21` (centres undefined), 1.03.
Same read-out and setting: to `CCc1nc(C)cn1S(=O)(=O)c1cc(C)c(OC)cc1C` belongs -1.15; to `CCC(C)NC(=O)Cn1ncc2c3ccccc3n(C)c2c1=O` (centres undefined), -1.04; to `CC(C)C(NS(=O)(=O)c1ccc2c(c1)oc(=O)n2C)C(=O)Nc1ccc(F)c(F)c1` (centres undefined), -1.83.
For the compound `NC(=O)c1ccc(N=c2oc3ccccc3cc2S(=O)(=O)c2ccccc2)cc1`, the fold change was 1.06.
For the compound `O=C(O)Cn1c(O)c(C2=c3ccccc3=NC2=O)sc1=S`, the result was inactive.
Take `O=C1OC(Nc2ccc(F)cc2)c2ccccc21` (centres undefined): the fold change was -1.21.
The same measure, in the same setting: to `CC1(C)CC(=O)c2sc(NC(=O)Cc3ccc(Br)cc3)nc2C1` belongs -3.4 (active).
Still for that read-out and setting: to `CC1CCC[C@@H](C)N1C(=O)Cc1ccc(NC2=NC3CS(=O)(=O)CC3S2)cc1` (some centres undefined) belongs -1.64; to `COc1cccc(CNc2nc3ccccc3n3cnnc23)c1`, 1.12; to `CCc1nc(N)c(C#N)c(-c2ccco2)c1C`, -2.16 (active).
Regarding `Cc1ccc2oc(-c3ccccc3C(=O)O)cc(=O)c2c1`, the fold change was 1.62.
For the compound `CC(C)(C)NC(=O)CSc1nc(-c2ccc(F)cc2)cc(C(F)(F)F)n1`, the fold change is -1.59.
The same measure, in the same setting: to `COCCn1c(SCC(=O)Nc2nnc(C)s2)nc2c(c1=O)SC(C)C2` (centres undefined) belongs 1.17; to `Cc1ccc(-c2n[nH]c3c2C(c2cccc(O)c2)NC3=O)cc1` (centres undefined), -1.62.

The record behind these values is PubChem BioAssay AID1259240 (Keith Lab, Institute of Cancer Science, University of …, 2017).
